“And” between values parts separate entries of the source, which are not always exact repeats. Identical values can stand only once. Results filed as inconclusive are left out. The source made the active and inactive calls. Unless noted, the call rests on the fitted dose curve; in most records, active means well fitted curve in the direction sought with a large enough effect in the repeat runs; inconclusive means weak or mixed curves; inactive means no such curve, though single readings can be large; an effect the other way counts as inactive or inconclusive.
Assays:
[1] = qHTS assay to identify small molecule agonists of the RXR signaling pathway - cell viability counter screen (AID 1159529); further: nearly all actives have a fitted effect of over 50% in size
Method in brief: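 RXR-alpha-UAS-bla HEK 293T cells in medium with 2% charcoal-stripped FBS were pre-incubated 5 hr, then compound-treated 16 hr at 37 C. Viability was read by CellTiter-Glo luminescence in the same wells as the beta-lactamase assay, with tetraoctyl ammonium bromide as positive control.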

[2] = qHTS assay to identify small molecule antagonists of the retinoic acid receptor (RAR) signaling pathway (AID 1159552; further: nearly all actives have a fitted effect of over 50% in size)
Method in brief: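 Retinol signaling pathway inhibitors screened in C3RL4 RARE-luciferase reporter cells seeded overnight at 37 C, then compounds added with 1 uM (final) retinol as pathway substrate. After 6 hr at 37 C, luciferase luminescence read after 30 min at room temperature.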

[3] = qHTS assay to identify small molecule agonists of the retinoic acid receptor (RAR) signaling pathway (AID 1159553); conditions: C3RL4 RARE luciferase reporter, agonist, 6 h; activation: at 73.3 µM (top of the series) unless noted
Method in brief: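 Activation of retinol signaling was monitored via a RARE luciferase reporter in C3RL4 cells. After 6 hr compound treatment at 37 C, detection reagent was added for 30 min at room temperature before luminescence reading.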

[4] = qHTS assay to identify small molecule antagonists of the estrogen related receptor (ERR) signaling pathway from Tox21 library - cell viability counter screen (AID 1224834); further: nearly all actives have a fitted effect of over 30% in size; further: potency means the concentration at half of the fitted maximal effect
Method in brief: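 CellTiter-Fluor fluorescence measured; ERR cells; 17.5 h compound incubation at 37 C; 30 min reagent step.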

[5] = biological target: Luciferin 4-monooxygenase (Photinus pyralis) (UniProt P08659); assay: qHTS assay to identify small molecule inhibitors of firefly luciferase (AID 1224835); further: nearly all actives have a fitted effect of over 25% in size
Method in brief: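 Inhibition of purified Photinus luciferase is measured by luminescence. Substrate levels (D-luciferin, ATP) sit at their KM values. Each compound is tested in a concentration series.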

[6] = qHTS assay to identify small molecule agonists of the constitutive androstane receptor (CAR) signaling pathway - cell viability counter screen (AID 1224836); further: nearly all actives have a fitted effect of over 45% in size
Method in brief: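 HepG2 cells stably carrying hCAR and a CYP2B6-2.2kb reporter; 15-concentration compounds plus PK11195 (final 0.75 uM), 23 hr at 37 C/5% CO2. Viability read by CellTiter-Fluor fluorescence.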

[7] = qHTS assay to identify small molecule antagonists of the constitutive androstane receptor (CAR) signaling pathway - cell viability counter screen (AID 1224837); further: nearly all actives have a fitted effect of over 45% in size
Method in brief: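 Using CellTiter-Fluor, viability is scored in HepG2 cells stably carrying hCAR and a 2.2kb CYP2B6 reporter after 23 hr compound exposure across 15 concentrations, with CITCO present at 50 nM.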

[8] = qHTS assay to identify small molecule antagonists of the estrogen related receptor signaling pathway with the pleiotropic PPARgamma coactivator (PGC) from Tox21 10K library - cell viability counter screen (AID 1224840; active means well fitted cell-killing curve with a large enough effect in the repeat runs, not every such curve was filed as active; further: nearly all actives have a fitted effect of over 40% in size)
Method in brief: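 Here the PGC/ERR cells serve as a cytotoxicity control: they are exposed to compounds for 17.5 hours at 37 C, and live-cell signal is quantified using CellTiter-Fluor fluorescence.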

[9] = qHTS assay to identify small molecule antagonists of the estrogen related receptor signaling pathway with the pleiotropic PPARgamma coactivator (PGC) from Tox21 10K library (AID 1224841; call rule not given here; further: actives are mostly falling curves and most rising ones were filed inactive; nearly all actives have a fitted effect of over 50% in size; further: potency means the concentration at half of the fitted maximal effect)
Method in brief: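 Each well held 2,000 PGC/ERR cells, pre-incubated six hours (37 C, 5% CO2). Test substances in DMSO were added by pin tool and left for 18 h at 37 C before luciferase detection by One-Glo.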

[10] = qHTS assay to identify small molecule agonists of the estrogen related receptor signaling pathway with the pleiotropic PPARgamma coactivator (PGC) from Tox21 10K library (AID 1224842); further: nearly all actives have a fitted effect of over 15% in size
Method in brief: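 Luminescence from One-Glo (30 min, room temperature) measured after PGC/ERR cells had 18 h at 37 C with pinned compound (23 nL in DMSO). Cells had been seeded at 2,000 per well and pre-incubated 6 h.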

[11] = biological target: Thyrotropin receptor (Homo sapiens) (UniProt P16473); assay: qHTS assay to identify small molecule agonists of the thyroid stimulating hormone receptor (TSHR) signaling pathway (AID 1224843; calls by dose curve; further: nearly all actives have a fitted effect of over 45% in size)
Method in brief: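 HEK293 cells stably bearing the thyrotropin receptor were plated at 800 cells/well and challenged with compound (30 min, RT). Accumulated cAMP was quantified via cAMP-d2 competing for cryptate-tagged antibody.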

[12] = biological target: Nuclear receptor subfamily 1 group I member 3 (Homo sapiens) (UniProt Q14994); assay: qHTS assay to identify small molecule antagonists of the constitutive androstane receptor (CAR) signaling pathway (AID 1224838);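 further: HepG2 cells stably expressing hCAR with CYP2B6 luciferase reporter stimulated by CITCO; nearly all actives have a fitted effect of over 40% in size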
Method in brief: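 Reporter luminescence was quantified after 24 h exposure of hCAR/CYP2B6-2.2kb double-stable HepG2 cells to compounds at 15 concentrations in the presence of 50 nM CITCO final.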

[13] = biological target: Nuclear receptor subfamily 1 group I member 3 (Homo sapiens) (UniProt Q14994); assay: qHTS assay to identify small molecule agonists of the constitutive androstane receptor (CAR) signaling pathway (AID 1224839);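 further: HepG2 cells stably carrying human CAR and a CYP2B6 luciferase reporter; nearly all actives have a fitted effect of over 15% in size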
Method in brief: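 HepG2 cells stably co-transfected with hCAR and a CYP2B6-2.2kb luciferase reporter; compounds at 15 concentrations with 0.75 uM PK11195 present. After 24 hr at 37 C, luciferase read by ONE-Glo luminescence.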

[14] = qHTS assay to identify small molecule antagonists of the estrogen related receptor (ERR) signaling pathway - cell viability counter screen (AID 1224818);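 further: viability measured after 17.5 h of compound exposure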
Method in brief: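 In the same ERR cell assay, compound-treated wells (17.5 h, 37 C) were multiplexed with a fluorogenic viability reagent, CellTiter-Fluor, read after 30 min to flag cytotoxic substances.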

[15] = qHTS assay to identify small molecule antagonists of the estrogen related receptor signaling pathway with the pleiotropic PPARgamma coactivator (PGC) cell viability counter screen (AID 1224822)
Method in brief: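 Compounds in DMSO, with positive and negative controls, were applied to PGC/ERR cells (2,000/well) and left 17.5 h at 37 C before CellTiter-Fluor detection.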

[16] = qHTS assay to identify small molecule antagonists of the retinoid acid receptor (RAR) signaling pathway - cell viability counter screen (AID 1159551); further: nearly all actives have a fitted effect of over 35% in size
Method in brief: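 Seed C3RL4 cells; next day add compound, then retinol to 1 uM final; incubate 6 h at 37 C; add CellTiter-Glo; read luminescence after 30 min at RT.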

Measured: Potency

Chain of Luciferin 4-monooxygenase (Photinus pyralis) (P08659 whole entry, looked up): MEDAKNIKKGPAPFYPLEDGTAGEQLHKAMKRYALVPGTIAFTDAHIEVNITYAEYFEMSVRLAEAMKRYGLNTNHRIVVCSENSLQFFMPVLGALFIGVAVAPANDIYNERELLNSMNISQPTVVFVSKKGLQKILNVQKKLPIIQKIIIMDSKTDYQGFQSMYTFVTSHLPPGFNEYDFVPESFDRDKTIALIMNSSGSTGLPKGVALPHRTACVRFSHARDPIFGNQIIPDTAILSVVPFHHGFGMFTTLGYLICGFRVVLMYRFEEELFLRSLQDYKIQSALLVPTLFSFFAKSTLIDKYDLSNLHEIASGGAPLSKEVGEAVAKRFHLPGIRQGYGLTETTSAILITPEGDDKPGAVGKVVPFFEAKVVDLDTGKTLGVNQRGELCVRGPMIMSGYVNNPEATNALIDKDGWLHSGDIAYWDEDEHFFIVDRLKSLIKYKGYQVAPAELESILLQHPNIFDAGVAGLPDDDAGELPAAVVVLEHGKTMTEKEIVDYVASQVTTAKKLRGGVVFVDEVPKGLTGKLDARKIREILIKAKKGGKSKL
Chain of Thyrotropin receptor (Homo sapiens) (P16473 whole entry, looked up): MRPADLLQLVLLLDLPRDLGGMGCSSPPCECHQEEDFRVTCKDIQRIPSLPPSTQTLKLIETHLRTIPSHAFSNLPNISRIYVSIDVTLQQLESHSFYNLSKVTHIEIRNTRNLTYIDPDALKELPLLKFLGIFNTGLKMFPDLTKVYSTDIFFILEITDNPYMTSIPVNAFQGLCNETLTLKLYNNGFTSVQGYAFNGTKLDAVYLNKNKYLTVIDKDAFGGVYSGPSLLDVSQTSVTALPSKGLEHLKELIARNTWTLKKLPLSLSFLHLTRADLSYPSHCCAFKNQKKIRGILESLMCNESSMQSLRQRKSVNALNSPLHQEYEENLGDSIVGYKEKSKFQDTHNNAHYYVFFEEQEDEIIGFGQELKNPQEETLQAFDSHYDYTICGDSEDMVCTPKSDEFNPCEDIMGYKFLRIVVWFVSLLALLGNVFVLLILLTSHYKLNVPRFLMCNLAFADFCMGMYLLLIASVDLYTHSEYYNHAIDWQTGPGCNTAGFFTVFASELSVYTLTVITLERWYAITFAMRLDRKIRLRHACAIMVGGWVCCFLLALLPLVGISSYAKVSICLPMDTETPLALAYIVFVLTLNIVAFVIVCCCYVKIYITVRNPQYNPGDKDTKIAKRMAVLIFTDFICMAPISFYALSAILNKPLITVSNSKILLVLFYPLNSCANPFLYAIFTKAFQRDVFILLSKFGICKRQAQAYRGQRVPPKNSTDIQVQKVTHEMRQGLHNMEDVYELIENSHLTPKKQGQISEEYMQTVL
Chain of Nuclear receptor subfamily 1 group I member 3 (Homo sapiens) (Q14994 whole entry, looked up): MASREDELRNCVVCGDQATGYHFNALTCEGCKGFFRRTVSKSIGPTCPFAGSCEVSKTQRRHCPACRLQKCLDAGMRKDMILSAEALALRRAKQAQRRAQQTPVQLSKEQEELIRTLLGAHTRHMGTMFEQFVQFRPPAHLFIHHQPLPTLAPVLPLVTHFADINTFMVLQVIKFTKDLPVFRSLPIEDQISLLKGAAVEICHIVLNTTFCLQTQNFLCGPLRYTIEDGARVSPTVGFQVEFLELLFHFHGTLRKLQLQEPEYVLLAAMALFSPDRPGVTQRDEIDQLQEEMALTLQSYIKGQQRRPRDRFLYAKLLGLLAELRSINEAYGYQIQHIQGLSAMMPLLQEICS

Nc1cccc(C(F)(F)F)c1
not listed: [12] | [13] | [14] | [15] | [16]
inactive: all other assays above

OCc1ccc(Cl)cc1Cl
inactive: [1] | [2] | [4] | [5] | [6] | [12] | [13] | [8]

CCCCCC(C)=O
not listed: [7] | [11] | [14] | [15] | [16]
inactive: all other assays above

O=C1O[C@H]([C@H](O)CO)C(O)=C1O
inactive: [1] | [4] | [5] | [6] | [12] | [13] | [8] | [11]

CC1(C)C(=O)N(Cl)C(=O)N1Cl
inactive: [1] | [4] | [5] | [6] | [7] | [8] | [11]

CC/C=C(\C(=O)N[C@@H]1C(=O)N2C(C(=O)OCOC(=O)C(C)(C)C)=C(COC(N)=O)CS[C@H]12)c1csc(N)n1
not listed: [9] | [10] | [14] | [15] | [16]
inactive: all other assays above

CCn1cc(C(=O)O)c(=O)c2cc3c(cc21)OCO3
inactive: [1] | [14] | [15] | [4] | [5] | [6] | [8] | [11]

CC(=O)OCc1ccc2c(c1)OCO2
not listed: [2] | [3] | [7] | [14] | [15] | [16]
inactive: all other assays above

CCCCCCCCO
not listed: [9] | [10] | [14] | [15] | [16]
inactive: all other assays above

O=C(c1ccccc1)c1ccc(O)c(O)c1O
active: [4] 49 µM
inactive: [1] | [2] | [6] | [8] | [9] | [10] | [11]

COc1ccc([C@@H]2CC(=O)c3c(O)cc(O[C@@H]4O[C@H](CO[C@@H]5O[C@@H](C)[C@H](O)[C@@H](O)[C@H]5O)[C@@H](O)[C@H](O)[C@H]4O)cc3O2)cc1OC
not listed: [5] | [9] | [10] | [14] | [15] | [16]
inactive: all other assays above

Cc1ccc([N+](=O)[O-])cc1N
not listed: [7] | [9] | [10] | [14] | [15] | [16]
inactive: all other assays above

CC(C)c1ccc(C(C)C)cc1
inactive: [1] | [4] | [5] | [6] | [7] | [12] | [13] | [8] | [11]

OC[C@H]1O[C@@H](Oc2ccc(O)cc2)[C@H](O)[C@@H](O)[C@@H]1O
not listed: [12] | [13] | [14] | [15] | [16]
inactive: all other assays above

C=CC(=O)NCOCCCC
not listed: [9] | [10] | [11] | [14] | [15] | [16]
inactive: all other assays above

CC(O)CNCC(C)O (configuration not stated)
inactive: [1] | [4] | [5] | [6] | [12] | [13] | [8] | [11]

CCCN(CCC)C(=O)SCC
inactive: [1] | [4] | [5] | [6] | [7] | [12] | [13] | [8] | [11]

COc1ccc2cc3[n+](cc2c1OC)CCc1cc2c(cc1-3)OCO2
active: [4] 27.5 µM | [9] 3.88 µM and 7.5 µM
not listed: [1] | [11] | [14] | [15]
inactive: all other assays above

COC(=O)CCCCC(=O)OC
inactive: [1] | [2] | [3] | [4] | [5] | [6] | [7] | [8]

Oc1ccc(Cc2ccccc2O)cc1
not listed: [9] | [10] | [13] | [14] | [15] | [16]
inactive: all other assays above

CCCCCCC(=O)O
not listed: [7] | [14] | [15] | [16]
inactive: all other assays above

CC(=O)Nc1ccc(CC(=O)O)cc1
not listed: [2] | [3] | [14] | [15] | [16]
inactive: all other assays above

Nc1cccc(N)n1
not listed: [9] | [10] | [11] | [14] | [15] | [16]
inactive: all other assays above

CO[Si](CCCNCCN)(OC)OC
inactive: [1] | [2] | [3] | [4] | [5] | [6] | [7] | [8] | [11]

CC(=O)OC(C)(C)C1CC=C(C)CC1 (configuration not stated)
not listed: [7] | [14] | [15] | [16]
inactive: all other assays above

O=C(O)C1=NN(c2ccc(S(=O)(=O)O)cc2)C(=O)C1
inactive: [1] | [2] | [3] | [4] | [5] | [6] | [8] | [11]

From PubChem BioAssay (Tox21)
